In PubChem BioAssay (EPA / NIEHS):
Records with an inconclusive call do not appear. The source made the active and inactive calls. The calls were made as follows, unless noted: active = hit-call score of the fitted dose curve at least 0.9, where 1 is the maximum; inactive = score below 0.9.

How the values were obtained:
[1] = CCTE_Shafer_MEA_dev_mutual_information_norm: CCTE's Neural Network Formation Assay for Mutual Information Normalization, Shafer Lab (AID 2284091)
Method in brief: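 Developing rat cortical networks on 16-electrode MEA wells are treated throughout formation (DIV 0–12). Shared electrode information is recorded four times, converted to area-under-curve, and fitted for decreases against DMSO vehicle.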

[2] = CCTE_Shafer_MEA_dev_correlation_coefficient_mean: CCTE's Neural Network Formation Assay for Mean Correlation Coefficient, Shafer Lab (AID 2284093);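 as to AC50: well mean pairwise spike train correlation integrated as AUC over recording days 5 to 12; potency fitted for loss of correlation relative to DMSO vehicle wells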
Method in brief: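 Primary rat cortical neurons on PEI-coated 48-well MEA plates (16 electrodes/well) were exposed from plating day 0 through DIV12, with compound renewed at DIV5 and 9. Pairwise spike correlations were averaged per well; trapezoidal AUC across DIV5, 7, 9, 12.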

[3] = CCTE_Mundy_HCI_Cortical_Synap_Neur_Matur_NeuriteSpotCountPerNeuriteLength: CCTE's Synaptogenesis and Neurite Maturation Assay in rat cortical cells for Neurite Spot Count per Neurite Length, Mundy Lab (AID 2284210)
Method in brief: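 Primary rat cortical neurons, compound exposure DIV 7–12, 288.33 h endpoint. Hoechst, anti-MAP2 and anti-synaptophysin labelling; neurite-associated puncta per neurite length scored by automated imaging relative to DMSO controls.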

[4] = CCTE_Mundy_HCI_Cortical_Synap_Neur_Matur_BPCount: CCTE's Synaptogenesis and Neurite Maturation Assay in rat cortical cells for Branch Point Count, Mundy Lab (AID 2284211)
Method in brief: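 Rat primary cortical cultures, AraC added DIV 5; chemicals dosed DIV 7 through DIV 12. Fixed cells stained for MAP2, synaptophysin and Hoechst; neurite branch points counted by automated high-content imaging, fitted relative to DMSO.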

[5] = CCTE_Mundy_HCI_Cortical_NOG_NeuriteCount: CCTE's Neurite Outgrowth Assay in rat cortical cells for Neurite Count, Mundy Lab (AID 2284212);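 also: cells fixed about two days after chemical exposure began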
Method in brief: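 Neurite number per cell from high-content imaging of betaIII-tubulin immunostaining, with Hoechst nuclear counterstain.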

[6] = CCTE_Mundy_HCI_Cortical_Synap_Neur_Matur_NeuriteLength: CCTE's Synaptogenesis and Neurite Maturation Assay in rat cortical cells for Neurite Length, Mundy Lab (AID 2284214)
Method in brief: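 Rat cortical neurons, AraC at DIV 5; compound + media change DIV 7, end DIV 12 (288.33 h). Fix, MAP2/synaptophysin/Hoechst immunostain, automated HCI of neurite length vs DMSO.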

[7] = CCTE_Mundy_HCI_Cortical_Synap_Neur_Matur_NeuriteSpotCountPerNeuron: CCTE's Synaptogenesis and Neurite Maturation Assay in rat cortical cells for Neurite Spot Count per Neuron Count, Mundy Lab (AID 2284215)
Method in brief: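 Rat primary cortical cells received AraC at DIV 5, then chemicals with a media change at DIV 7, and were fixed at DIV 12. Synaptophysin puncta on MAP2-stained neurites per neuron were counted by high-content imaging, fitted relative to DMSO.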

[8] = TAMU_PeakParms_SingleDonor1434_Chronotropy: Texas A&M University (TAMU) 1.5-hr Human Induced Pluripotent Stem Cell (iPSC)-derived Cardiomyocytes Calcium (Ca+2) Flux Assay for Cardiotoxicity: Chronotropy (changes in peak frequency) (AID 2284217); conditions: actives raise or lower the signal
Method in brief: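 Beat rate, as mean Ca2+-flux peak frequency, was read from donor 1434 iPSC cardiomyocytes 90 min after exposure to 0.2–100 uM test chemical (0.5% DMSO). Wells that stopped beating were excluded; EC05 from bidirectional DMSO-referenced fitting.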

[9] = CCTE_Mundy_HCI_Cortical_Synap_Neur_Matur_SynapseCount: CCTE's Synaptogenesis and Neurite Maturation Assay in rat cortical cells for Synapse Count, Mundy Lab (AID 2284218)
Method in brief: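 Primary rat cortical culture; AraC DIV 5 to arrest glia; compound + media change DIV 7; terminated DIV 12. PFA/Hoechst fix, anti-MAP2 + anti-synaptophysin immunostain; HCI synapse count/neuron; DMSO = baseline.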

[10] = CCTE_Mundy_HCI_hN2_NOG_NeuriteLength: CCTE's Neurite Outgrowth Assay in human hN2 cells for Neurite Length, Mundy Lab (AID 2284220; active = hit-call score of the fitted dose curve at least 0.9, where 1 is the maximum)
Method in brief: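 Plate hNP1-derived neurons, then add chemical 2 h later as a 1/10 dilution. Stain with anti-βIII-tubulin then Alexa Fluor-488 secondary, and image automatically to measure neurite length.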

[11] = CCTE_Mundy_HCI_hN2_NOG_NeuronCount: CCTE's Neurite Outgrowth Assay in human hN2 cells for Neuron Count, Mundy Lab (AID 2284221; active = hit-call score of the fitted dose curve at least 0.9, where 1 is the maximum)
Method in brief: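 Read-out is the number of betaIII-tubulin-positive neurons imaged by automated high-content analysis, with DMSO as negative control.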

[12] = CCTE_Mundy_HCI_Cortical_Synap_Neur_Matur_NeuriteCount: CCTE's Synaptogenesis and Neurite Maturation Assay in rat cortical cells for Neurite Count, Mundy Lab (AID 2284222);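 also: exposure from day 7 to day 12 in vitro with readout at day 12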
Method in brief: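 Rat cortical neurons, 96-well; AraC DIV 5; chemical + media change DIV 7; end DIV 12. Fix PFA/Hoechst, anti-MAP2 + anti-synaptophysin IF. HCI neurite count vs DMSO baseline.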

[13] = CCTE_Shafer_MEA_acute_AB: CCTE's Alamar Blue Assay for Cytotoxicity in the Neural Acute Assay, Shafer Lab (AID 2284069; active = hit-call score of the fitted dose curve at least 0.9, where 1 is the maximum;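 also: active compounds lower the viability signal compared with DMSO wells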)
Method in brief: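 Resazurin reduction (CellTiter Blue, 1:6 in fresh medium) read at ex 544/em 590 nm marks viability loss relative to DMSO. Cells: primary rat cortical neuron networks on microelectrode arrays, treated after baseline recording at 13 or 15 days in vitro.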

[14] = CCTE_Shafer_MEA_dev_AB: CCTE's Alamar Blue Assay for Cytotoxicity in the Neural Network Formation Assay, Shafer Lab (AID 2284083; active = hit-call score of the fitted dose curve at least 0.9, where 1 is the maximum;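 also: resazurin reduction fluorescence as viability of cultured neurons; twelve days of exposure from plating with re-dosing on DIV 5 and 9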)
Method in brief: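 Resazurin fluorescence, relative to DMSO, gauges viability after twelve days of exposure that began at plating of rat cortical neurons (1.5 x 10^5 cells/well, 48-well MEA); treatment renewed with full medium exchange on DIV 5 and 9.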

[15] = CCTE_Shafer_MEA_acute_LDH: CCTE's Lactate Dehydrogenase Assay for Cytotoxicity in the Neural Acute Assay, Shafer Lab (AID 2284086; active = hit-call score of the fitted dose curve at least 0.9, where 1 is the maximum;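 also: active means LDH release rises above DMSO vehicle level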)
Method in brief: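 Rat cortical neurons cultured on microelectrode arrays; baseline 40-min recording, compound added, second 40-min recording; medium then sampled for released LDH (colorimetric kit, 490 nm). DMSO = negative control.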

[16] = CCTE_Mundy_HCI_Cortical_NOG_NeuriteLength: CCTE's Neurite Outgrowth Assay in rat cortical cells for Neurite Length, Mundy Lab (AID 2284213)
Method in brief: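 Neurite length was read by high-content imaging of βIII-tubulin-labelled neurites in rat primary cortical cultures. Activity was fitted relative to DMSO.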

[17] = IUF_NPC1b_proliferation_BrdU_72hr: Leibniz Research Institute for Environmental Medicine (IUF) 72-hour Neural Progenitor Cell Bromodeoxyuridine (BrdU) Proliferation Assay (NPC1b) (AID 2284207)
Method in brief: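 Proliferation of primary human neural progenitor cells: 72 h compound treatment at 37C, 5% CO2, pH 7.2-7.6, in EGF/FGF-containing medium. Readout is BrdU uptake (last 16 h) by chemiluminescent ELISA, normalised to DMSO.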

[18] = IUF_NPC1a_proliferation_area_72hr: Leibniz Research Institute for Environmental Medicine (IUF) 72-hour Neural Progenitor Cell Proliferation Area Assay (NPC1a) (AID 2284208)
Method in brief: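 Read-out: increase in sphere area over 72 h by automated phase-contrast imaging, fitted in positive direction versus DMSO baseline. One hNPC sphere (0.25-0.35 mm) per well in EGF/FGF medium; growth-factor withdrawal served as positive control.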

[19] = IUF_NPC1_viability_72hr: Viability Assessment at 72 hours in the Leibniz Research Institute for Environmental Medicine (IUF) Neural Progenitor Cell Proliferation Assay (NPC1) (AID 2284209)
Method in brief: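 hNPC spheres, 1/well, EGF+FGF medium, 37C/5% CO2; dosed day 0, 72 h, no re-dosing. Resazurin reduction (alamar blue) fluorescence; DMSO = negative control/baseline; growth-factor-free wells as positive control.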

Measured: AC50

O=C1CCC(N2C(=O)c3ccccc3C2=O)C(=O)N1 (configuration not stated)
not listed: [13] | [14] | [15] | [16] | [17] | [18] | [19]
inactive: all other assays above

CC[C@H]1OC(=O)[C@H](C)[C@@H](O[C@H]2C[C@@](C)(OC)[C@@H](O)[C@H](C)O2)[C@H](C)[C@@H](O[C@@H]2O[C@H](C)C[C@H](N(C)C)[C@H]2O)[C@](C)(O)C[C@@H](C)C(=O)[C@H](C)[C@@H](O)[C@]1(C)O
not listed: [8] | [10] | [11] | [17] | [18] | [19]
inactive: all other assays above

COc1ccc(-n2nc(C(F)F)cc2-c2ccc(S(C)=O)cc2)cc1 (configuration not stated)
inactive: [14] | [1] | [2]

O=P(OC(CCl)CCl)(OC(CCl)CCl)OC(CCl)CCl
active: [4] 6930 nM | [7] 2980 nM | [9] 2980 nM
not listed: [8] | [10] | [11]
inactive: all other assays above

Cc1[nH]cnc1C[C@H]1CCc2c(C)c3ccccc3n2C1=O
inactive: [13] | [15]

CCC(C)(C)C(=O)O[C@H]1C[C@@H](C)C=C2C=C[C@H](C)[C@H](CC[C@@H]3C[C@@H](O)CC(=O)O3)[C@H]21
active: [14] 1750 nM | [2] 1510 nM
inactive: [15] | [1]

Nc1nc2ncc(CNc3ccc(C(=O)N[C@@H](CCC(=O)O)C(=O)O)cc3)nc2c(=O)[nH]1
inactive: [1] | [2]
